Records with an inconclusive call do not appear. Calls of active or inactive are those of the source. Unless noted, how the calls were made is not given here.
Columns and labels:
[1] = qHTS profiling for inhibitors of Plasmodium falciparum (HB3) proliferation (AID 743324; active means well fitted curve in the direction sought with a large enough effect; an effect the other way counts as inactive or inconclusive;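 further: 100% = DMSO vehicle wells and 0% = artemisinin-treated control wells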); conditions: Plasmodium falciparum HB3 blood-stage proliferation; at 28.7 µM (top of the series) unless noted
Summary of the method: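 SYBR Green fluorescence (485 ex/535 em) of lysed cultures, incubated overnight at room temperature in the dark, quantifies parasite DNA. Infected erythrocytes at 0.3% parasitemia and 2.5% hematocrit were exposed 72 h; values normalized to DMSO and 0.29 uM artemisinin controls.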

[2] = qHTS profiling of the MIPE4 collection as inhibitors of Plasmodium falciparum (3D7) proliferation (AID 743344);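 further: scaled between DMSO vehicle wells and 0.29 µM artemisinin as full inhibition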; conditions: P. falciparum 3D7 in erythrocytes, SYBR Green DNA fluorescence, 72 h; at 28.5 µM (top of the series) unless noted
Summary of the method: (§1)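 Parasite DNA was quantified by SYBR Green I fluorescence (ex 485, em 535 nm) after overnight lysis in saponin/Triton buffer at room temperature. Cultures at 0.3% parasitemia and 2.5% hematocrit were first exposed to compound for 72 h at 37 C; signals were normalised to artemisinin (0.29 uM) and vehicle wells.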

[3] = qHTS profiling of the MIPE4 collection as inhibitors of Plasmodium falciparum (DD2) proliferation (AID 743345); conditions: P. falciparum Dd2 in erythrocytes, SYBR Green DNA, 72 h; at 28.5 µM (top of the series) unless noted
Summary of the method: as §1

[4] = qHTS profiling of the MIPE4 collection as inhibitors of Plasmodium falciparum (DD2) proliferation (Rep 2) (AID 743346); conditions: P. falciparum Dd2 in erythrocytes, SYBR Green DNA, 72 h; at 28.5 µM (top of the series) unless noted
Summary of the method: as §1

[5] = qHTS profiling of the MIPE4 collection as inhibitors of Plasmodium falciparum (HB3) proliferation (AID 743347);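 further: plate controls were DMSO vehicle wells for no effect and artemisinin wells for full effect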; conditions: P. falciparum HB3 in erythrocytes, SYBR Green DNA, 72 h; at 28.5 µM (top of the series) unless noted
Summary of the method: as §1

[6] = High-throughput drug toxicity screening in the BPDCN cell line Gen2.2 (AID 1224824); conditions: Gen2.2 BPDCN cells; at 45.8 µM (top of the series) unless noted;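 further: cells exposed to compounds for 48 h before reading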
Summary of the method: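 CellTiter-Glo luminescence read after 48 h compound exposure at 37 C defines viability; percent activity set with DMSO as 100% and bortezomib (9.2 uM final) as 0%. 500 exponentially growing cells per well, RPMI plus 10% FBS.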

[7] = High-throughput drug toxicity screening in the BPDCN cell line Cal-1 (AID 1224825); conditions: Cal-1 BPDCN cell viability, qHTS; at 45.8 µM (top of the series) unless noted
Summary of the method: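 Viability of the BPDCN line Cal-1 is measured as ATP-based luminescence (CellTiter-Glo) following 48 h incubation with compounds. Percent activity uses DMSO-treated wells as 100% and 9.2 uM bortezomib as 0%.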

[8] = qHTS Screen of the MIPE 4.0 Collection Against Ewings Sarcoma (RDES) (AID 1259252; active means well fitted curve in the direction sought with a large enough effect; an effect the other way counts as inactive or inconclusive; further: nearly all actives have a fitted effect of over 35% in size; further: potency means the concentration at half of the fitted maximal effect)
Summary of the method: (§2)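 Compound titrations go onto adherent log-phase cells 4 h after seeding, incubate 48 h at 37C, then CellTiter-Glo luminescence reports viability relative to DMSO and cell-free controls.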

[9] = qHTS Screen of the MIPE 4.0 Collection Against Ewings Sarcoma (TC71) (AID 1259253; active means well fitted curve in the direction sought with a large enough effect; an effect the other way counts as inactive or inconclusive; further: nearly all actives have a fitted effect of over 40% in size; further: potency means the concentration at half of the fitted maximal effect)
Summary of the method: as §2

[10] = qHTS assay to identify small molecule inhibitors of chordoma cells - UCH-1 (AID 1259355; active means well fitted curve in the direction sought with a large enough effect; an effect the other way counts as inactive or inconclusive; further: on the % scale 0 is the no-effect control and ±100 the full control effect; nearly all actives have a fitted effect of over 55% in size)
Summary of the method: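 A 48hr growth-inhibition format: each drug tested at 15 concentrations together with added auranofin, camptothecin, doxorubicin, rubitecan and topotecan, with cell viability quantified as CellTiter-Glo luminescence.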

[11] = qHTS assay to identify small molecule inhibitors of chordoma cells - UCH-2 (AID 1259356; active means well fitted curve in the direction sought with a large enough effect; an effect the other way counts as inactive or inconclusive; further: on the % scale 0 is the no-effect control and ±100 the full control effect)
[12] = Identifying Small Molecule Inhibitors of Pancreatic Cancer Stem Cells (SN12C, Spheroid) (AID 1259360; active means well fitted curve in the direction sought with a large enough effect; an effect the other way counts as inactive or inconclusive;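 further: 100% = DMSO-treated cells and 0% = wells without cells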); conditions: Potency: SN12C spheroid viability
Summary of the method: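 Adherent (2D) versus sphere (3D) formats; spheres generated 14 d in SCM beforehand. Compound transferred by pin tool after 4 h, 48 h incubation, CellTiter-Glo endpoint.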

[13] = Identifying Small Molecule Inhibitors of Pancreatic Cancer Stem Cells (A278, Adherent) (AID 1259361; active means well fitted curve in the direction sought with a large enough effect; an effect the other way counts as inactive or inconclusive; further: nearly all actives have a fitted effect of over 35% in size;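 on viability (% of control): 100% = DMSO-treated cells and 0% = cell-free media-only wells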)
Summary of the method: (§3)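 Viability is scored by CellTiter-Glo luminescence 48 h after dosing, expressed as percent activity against vehicle and no-cell references. Spheroid formats rely on cells cultured 14 days in stem cell media beforehand.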

[14] = Identifying Small Molecule Inhibitors of Pancreatic Cancer Stem Cells (Panc1, Adherent) (AID 1259362; active means well fitted curve in the direction sought with a large enough effect; an effect the other way counts as inactive or inconclusive;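 further: compound exposure lasted 48 h before the viability read; plate controls were DMSO-treated cells for no effect and cell-free media wells for full effect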); conditions: Potency: viability
Summary of the method: as §3

[15] = qHTS assay for measurement of the activity of small molecule inhibitors on Zika virus induced Caspase-3 activity in human iPSC derived neural progenitor cells (hNPCs) (AID 1224857; active means well fitted curve in the direction sought with a large enough effect; an effect the other way counts as inactive or inconclusive; further: % of control where 0% means no effect; nearly all actives have a fitted effect of over 65% in size)
Summary of the method: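 Zika virus (2 FFU/cell) infection of human iPSC-derived NPCs, 6 h, following 1 h compound preincubation. Read-out: Caspase-Glo 3/7 luminescence.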

[16] = qHTS assay for measurement of the activity of small molecule inhibitors on Zika virus induced Caspase-3 activity in human astrocytoma cells (AID 1224859; active means well fitted curve in the direction sought with a large enough effect; an effect the other way counts as inactive or inconclusive;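 further: plate controls were ZIKV-infected untreated cells for no effect and uninfected cells for full effect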)
Summary of the method: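 Caspase activation in ZIKV-infected SNB-19 cells (2 FFU/cell, 6 h) measured by Caspase-Glo 3/7 luminescence after 30 min RT; compound pre-incubated 1 h; normalised to uninfected and infected controls.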

[17] = qHTS Screen of the MIPE 4.0 Collection Against Ewings Sarcoma (EW8) (AID 1259255; active means well fitted curve in the direction sought with a large enough effect; an effect the other way counts as inactive or inconclusive; further: nearly all actives have a fitted effect of over 35% in size; further: potency means the concentration at half of the fitted maximal effect;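 on viability: 100% = DMSO-treated cells and 0% = medium-only wells without cells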)
Summary of the method: as §2

[18] = qHTS Screen of the MIPE 4.0 Collection Against Ewings Sarcoma (TC32) (AID 1259256; active means well fitted curve in the direction sought with a large enough effect; an effect the other way counts as inactive or inconclusive; further: nearly all actives have a fitted effect of over 45% in size; further: potency means the concentration at half of the fitted maximal effect)
Summary of the method: as §2

Compound	remaining proliferation (% of control), lower = more inhibition [1] [%]	parasite growth, % of DMSO control [2] [%]	parasite growth remaining, % of DMSO control (lower = more inhibition) [3] [%]	parasite growth, % of control (lower = inhibition) [4] [%]	growth, % of control [5] [%]	cell viability, % of control (lower = more cytotoxic) [6] [%]	viability (% of control) [7] [%]	Potency [8]	Potency [9]	outcome [10]	outcome [11]	Potency [12]	IC50 (viability decrease) [13]	Potency [14]	Potency [15]	Potency [16]	Potency [17]	Potency [18]
COc1cc2c(cc1OC)CC(=O)N(CCCN(C)C[C@H]1Cc3cc(OC)c(OC)cc31)CC2	77.1	92	98.4	55.5	79.8	163	106	16.6 µM (active)	16.6 µM (active)	inactive	inactive	inactive	inactive	inactive				
O=c1[nH]c(=O)n([C@H]2C[C@@H](O)[C@@H](CO)O2)cc1I		85	39.2	77.7		138		inactive	5.9 µM (active)						inactive	inactive	5.26 µM (active)	
C[C@H]1COC2=C1C(=O)C(=O)c1c2ccc2c1CCCC2(C)C		5.99	12.1	15.5	9.95	23.4	56.6	20.9 µM (active)										23.5 µM (active)
CCNC(=O)Nc1ccc(Oc2ncnc(N)c2C=NOC)cc1Cl		71.9	81.9	67	50.6	52.6	17	8.33 µM (active)	inactive							inactive		
O=C(CCCN1CCN(c2ccc(F)cc2)CC1)NC1c2ccccc2CSc2ccccc21 (stereo not drawn)		76	98.7		57.9	91.5	58.7	14.8 µM (active)	16.6 µM (active)									16.6 µM (active)
O[C@@H](COc1cccc2ncccc12)CN1CCN(C2c3ccccc3[C@@H]3[C@H](c4ccccc42)C3(F)F)CC1 (stereo partly drawn)		47.1	65.6		63.5	4.83	6.33	20.9 µM (active)								inactive	23.5 µM (active)	
Cc1ccc(NC(=O)Nc2cc(C(F)(F)F)ccc2F)cc1Nc1ccc2c(c1)NC(=O)C2=Cc1ccc[nH]1		8.05	14.1	21.7	10.9	4.16	2.92	23.5 µM (active)	26.4 µM (active)							inactive		26.4 µM (active)
COc1ccc2ccc(=O)oc2c1CC=C(C)C		94.2	15.6	73.4	80.3	124	97.4	23.5 µM (active)								inactive	7.43 µM (active)	inactive
Cc1cnc(Nc2cccc(CN3CCOCC3)c2)nc1Nc1cccc(S(=O)(=O)NC(C)(C)C)c1		4.05	8.36	17.3	7.02	14	3.36		2.35 µM (active)								2.64 µM (active)	
COc1cc2nccc(Oc3ccc(NC(=O)Nc4cc(C)on4)c(Cl)c3)c2cc1OC	11.5		22.7	27.3	3.73	52.1	13	2.35 µM (active)	2.64 µM (active)							inactive		2.96 µM (active)
CCCCc1ccc(NS(=O)(=O)c2ccc(C)c(C(=O)N3CCN(c4cccc(C)c4C)CC3)c2)cc1	92.7	232	99.3		257	425	99.3	inactive	20.9 µM (active)							inactive		
CN(C)c1nc(Cc2ccc(NC(=O)c3ccc(C(F)(F)F)cc3)cc2)nc(N(C)C)c1CC(=O)O		88.9	90.9	75.7	95.1	204	132	inactive								inactive	inactive	inactive
CCN(CC)CCCCNc1nc2cc(Cl)c(Cl)cc2nc1-c1ccc(-c2cccs2)s1	4.08	9.66	10.5	19.1	5.94	5.29	4.45		23.5 µM (active)				23.5 µM (active)			inactive	23.5 µM (active)	18.7 µM (active)
O=C(CO)N1CCC(c2[nH]nc(-c3ccc(Cl)cc3)c2-c2ccncn2)CC1		25.8	82.9	53.8	30.6	421	97.4	inactive	inactive							inactive		
C[C@@H]1CC=CC=CC=CC=C[C@@H](O[C@@H]2O[C@H](C)[C@@H](O)[C@H](N)[C@H]2O)C[C@@H]2O[C@](O)(C[C@@H](O)C[C@@H]3O[C@@H]3C=CC(=O)O1)C[C@H](O)[C@@H]2C(=O)O		46.3	67	59	52.6	186	110	7.43 µM (active)								inactive	11.8 µM (active)	14.8 µM (active)
CC(NCCc1ccc(O)cc1)C(O)c1ccc(O)cc1 (stereo not drawn)		85	102	73.8	96.6	91	107	inactive	inactive							inactive	inactive	
COc1cc2nc(-c3cc(F)ccc3O)nc(N[C@@H]3CNC[C@@H]3C(C)(C)O)c2cc1OC		6.37	6.09	8.84	3.61	4.14	5.24	23.5 µM (active)	20.9 µM (active)							inactive	23.5 µM (active)	
CCOC(=O)N1CCN([N+]([O-])=NOc2cc(ON=[N+]([O-])N3CCN(C(=O)OCC)CC3)c([N+](=O)[O-])cc2[N+](=O)[O-])CC1		56.9	45.7		48	87.7	81.2	inactive	inactive							inactive		4.18 µM (active)

From PubChem BioAssay (NCATS)
